Rows were chosen to be rich in hits. Some 6% of all compounds tested hit in one or more screens of this group.
D1 antagonist = human D1 dopamine receptor antagonism; HEK293 TREx D1 cells, calcium flux, dopamine EC80; stronger effect = lower value; activity change, negative = inhibition, % at 10 µM; hit rate 3.2% among 360,000; in the data active = activity change below about -30%; also: % is scaled to controls: 0 for no effect and ±100 for the full control effect
Target sequence (P21728 whole entry, looked up): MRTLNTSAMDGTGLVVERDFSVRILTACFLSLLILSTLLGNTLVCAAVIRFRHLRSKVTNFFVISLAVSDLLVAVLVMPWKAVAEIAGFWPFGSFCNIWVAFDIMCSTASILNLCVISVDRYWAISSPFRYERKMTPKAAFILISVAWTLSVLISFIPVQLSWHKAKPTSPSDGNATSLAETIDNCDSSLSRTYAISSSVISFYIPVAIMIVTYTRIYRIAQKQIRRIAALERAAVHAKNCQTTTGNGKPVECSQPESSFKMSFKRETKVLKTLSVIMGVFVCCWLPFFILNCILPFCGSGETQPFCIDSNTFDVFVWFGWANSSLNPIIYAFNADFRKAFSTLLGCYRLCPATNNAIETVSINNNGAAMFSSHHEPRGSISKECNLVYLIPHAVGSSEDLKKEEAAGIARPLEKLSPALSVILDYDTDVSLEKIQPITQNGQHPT
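Compound effects on dopamine-evoked calcium signalling were measured in tetracycline-induced HEK293 Trex D1 cells. Dopamine at EC80 followed a 180 s compound pre-read, and fluorescence was tracked kinetically for 180 s more.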
DRD3 agonist = D3 dopamine receptor (human) agonism; P35462; D3R DiscoveRx beta-arrestin cells, luminescence, 90 min; max activation, %; hit rate 0.58% among 410,000; in the data active = max activation above about 30%; also: 0% is about no effect
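Agonist-mode cell screen: cells plated at 1500/well and incubated overnight at 37 °C, then exposed to library compounds for 90 min at 37 °C. Detection reagent was added for 30–60 min at room temperature, and luminescence was read.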
DRD3 antagonist = D3 dopamine receptor (human) antagonism; P35462; D3R cells, DiscoveRx beta-arrestin luminescence, antagonist mode; stronger effect = lower value; max response, negative = inhibition, %; hit rate 2.5% among 360,000; in the data active = max response below about -50%; inconclusive = no clear call, values can overlap the other calls; also: % is scaled to controls: 0 for no effect and ±100 for the full control effect
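Cells expressing the human receptor were seeded at 1500 cells/well, incubated overnight at 37 degrees C in 5% CO2, then exposed to library compounds with dopamine controls for 90 minutes at 37 degrees C before luminescent detection.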
BCR signal inh = chronic active BCR signaling inhibition; ABC-DLBCL IkBa-CBG/CBR reporter, luminescence ratio, 4 h; Potency, µM (series often up to 46.1 µM), for the others: top-dose activity change, negative = inhibition, usual class: inhibitors; hit rate 0.05% among 340,000; active = well fitted inhibition curve with a large enough effect in the signal ratio, with a control signal flat, not every such curve was filed as active; inconclusive = small, poorly fitted or top-dose-only effect, or effect the other way, or a change in a side signal; the % refers to the signal ratio;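 also: potency is read from the fitted curve at half-maximal effect; plate controls were basal doxycycline-induced cells for no effect and cells given 10 µM MG132 for full effect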
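Cell line TMD8 (human ABC DLBCL), stably expressing tet-inducible CBG68-IkBa fusion and CBR; IMDM/0.5% FBS; cpd up to 46 uM; dox induction, 4 h, 37C/5% CO2; dual luminescence; green/red ratio; MG132 control.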
D1 agonist = agonists of human D1 dopamine receptor. P21728. HEK293 T-REx D1 cells, calcium flux, agonist mode. activation, % at 2 µM. hit rate 1% among 360,000. AID 504660; in the data active = activation above about 30%; also: 0% is about no effect
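Agonism was scored from calcium flux recorded over 180 s (1 read/s) after pintool compound addition, following a 10-cycle baseline. Cells were inducible force-coupled HEK293 TREx D1, plated overnight at 30 C and loaded with no-wash calcium dye.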
D1 potentiator = potentiators of human D1 dopamine receptor; P21728; HEK293 TREx D1 cells, calcium flux, dopamine EC20 potentiation; potentiation, % at 10 µM; hit rate 0.036% among 360,000; AID 504651; in the data active = potentiation above about 30%; also: 0% is about no effect
An asterisk follows results filed as active; u = inconclusive; x = not tested or not shown; ! = not active in a repeat.

SMILES | D1 antagonist | DRD3 agonist | DRD3 antagonist | BCR signal inh | D1 agonist | D1 potentiator
O=C(Nc1cccc(Cl)c1)c1ccccc1 | 1 | 0 | -5 | -4% | 0 | -5
Nc1nonc1-n1nnc(C(=O)N/N=C/c2ccoc2)c1-c1ccccc1 | 17 | -2 | 0 | 3% | 35* | -7
COc1ccc(NC(=O)C2(C)Cc3c(-c4ccc5c(c4)OCO5)ccnc3O2)cn1 (stereo not given) | x | -18 | -53* | x | x | x
CN(C)c1ccc(CN(Cc2ccco2)C(=O)c2ccc(C(C)(C)C)cc2)cc1 | -12 | -2 | x | x | 2 | -1
O=C(C(=Cc1ccc(F)cc1)c1ccccc1)c1ccc(O)cc1 | x | 3 | 19 | x | x | x
COc1cccc(CNC(=O)C2CCN(c3nnc(-n4c(C)ccc4C)s3)CC2)c1 | -3 | 3 | x | x | -1 | 0
CNc1oc(Cc2ccccc2)nc1S(=O)(=O)c1ccccc1 | -30 | 4 | -89* | 1% | -2 | -1
CCCCc1cc(=O)oc2c(C)c(OCC(=O)N3CCC(C(=O)O)(c4ccccc4)CC3)ccc12 | -5 | -7 | 7 | u | 1 | -1
CC1=CN2C(c3cccc([N+](=O)[O-])c3)=NON(c3ccc(C)cn3)C2C=C1 (stereo not given) | x | 2 | 19 | x | x | x
Cc1ccc(C(=O)N(Cc2nnc(-c3ccc(Cl)cc3)o2)C2CC2)o1 | 1 | -8 | 13 | -6% | -1 | 2
COCCn1c(-c2ccco2)csc1=Nc1cccnc1 | 6 | 1 | 12 | u | 1 | 1
CCOC(=O)c1c(SCCN2CCCC2)n(-c2ccccc2)c(=S)n(-c2ccccc2)c1=O | x | -17 | -119* | x | x | x
COCCNC(=O)CCC1CCN(C/C=C/c2ccccc2OC)CC1 | -2 | -20 | -56* | 3% | 3 | 4
Clc1ccc(OCCOCCN2CCc3ccccc3C2)c(Cl)c1 | -2 | -33 | -74* | u | 1 | -10
Cc1ccc(OCCCn2ccnc2)c([N+](=O)[O-])c1 | -6 | 0 | -9 | 0% | 1 | 1
Cc1cccc(N2CCN(C(=O)CCCn3ncn4c(cc5occc54)c3=O)CC2)c1C | -25 | 14 | x | x | 4 | -2
CCCCC/C(C=O)=C\c1ccccc1 | x | 3 | x | x | x | x
CC(=O)Nc1ccc2c(c1)nc(CCN1CCN(c3ccccn3)CC1)n2C | 7 | -10 | 2 | 1% | 2 | -2
c1ccc(Cc2noc(CN3CCN(C4CCc5ccccc5C4)CC3)n2)cc1 (stereo not given) | 1 | -14 | -23 | u | 32* | 5
CN1CCN(CCNC(=O)Nc2ccccc2C(F)(F)F)CC1 | 12 | 3 | 8 | 3% | 1 | -6
COc1cccc(C=C(C(C)=O)C(=O)c2ccccc2)c1 | x | -8 | -21 | x | x | x
O=C(Nc1cc(C(=O)N2CCCC2)ccc1N1CCCC1)c1ccccc1F | 7 | 61* | 56 | 7% | 2 | -1
O=S(=O)(c1ccccc1)N1CCN(C(=S)NCCCN2CCOCC2)CC1 | -46* | -10 | -12 | -1% | 0 | 5
Cc1nc(-c2ccc(S(=O)(=O)N3CCN(c4ccccc4F)CC3)cc2)co1 | -34* | -1 | x | x | 1 | -5
O=C(COc1ccccc1)NCC1(N2CCCCC2)CCCCC1 | -66* | -7 | 2 | -9% | -1 | 3
SMILES | D1 antagonist | DRD3 agonist | DRD3 antagonist | BCR signal inh | D1 agonist | D1 potentiator
COc1ccc(-c2csc(C(C)(NC(C)=O)c3ccc(OC)cc3)n2)cc1 (stereo not given) | x | -10 | -51* | x | x | x
O=C(c1ccc(C(F)(F)F)cc1)C1CCCN(C(=O)Cn2cncn2)C1 (stereo not given) | -37* | -23 | -13 | 1% | 4 | 8
Nn1c(Cc2cccc3ccccc23)nnc1SCCOc1ccc(F)cc1 | -98* | -7 | -1 | 2% | 5 | -4
CN1CCN(c2ccc(NC(=O)CN3CCOCC3)cc2F)CC1 | -2 | 2 | 2 | 3% | 3 | -4
Clc1cc(Br)ccc1OCCOCCN1CCOCC1 | -6 | -16 | -82* | -4% | 2 | -4
CCOC(=O)c1ccc(-n2c(C)ccc2C)cc1 | 3 | -17 | -6 | -2% | 1 | -2
Cc1cccc(C)c1NC(=O)CN1CCN(c2ccc(C(F)(F)F)cn2)CC1 | x | -9 | 0 | x | x | x
Cc1cccc(NC(=S)N/N=C2\CC(C)(C)Oc3ccc(O)cc32)c1 | -5 | -1 | -27 | 3% | 2 | -2
CCOC(=O)c1nnn(-c2nonc2N)c1-c1ccc(Cl)cc1 | -10 | 11 | 9 | 6% | 5 | -4
Cc1ccccc1C(=O)NNC1=NCCC1 | -1 | 0 | -12 | u | 3 | -1
CCN1/C(=C\C=C(C(C)=O)C(C)=O)Sc2ccccc21 | 12 | 0 | 7 | -26% | 80* | -4
O=C(CSc1nc2c([nH]c3ccccc32)c(=O)n1-c1ccc(Cl)cc1)N1CCCC1 | 16 | 7 | x | x | 3 | -6
CN(C)CCCn1c(=O)n(CCc2ccccc2)c(=O)c2c3c(sc21)CCCCC3 | 2 | -21 | -3 | 1% | 2 | -4
O=C(CCN1CCN(c2ccccc2)CC1)NNC(=O)c1cccc2ccccc12 | -9 | 53* | -15 | 0% | 1 | -4
CCNC(=O)C1(C)CCN(Cc2csc(-c3ccccc3)n2)C1 (stereo not given) | x | -27 | -113* | x | x | x
Cc1ccsc1/C=N/NC(=O)Cn1nc(C)c([N+](=O)[O-])c1C | 0 | -5 | -11 | -3% | 3 | 10
CC(C)(C)OC(=O)C[C@@H]1C/C=C\C[C@@H](CC(=O)NCCO)C(=O)NC[C@@H](c2ccccc2)OC1=O | x | -7 | -63* | 2% | x | x
O=C(CN1CCC(N2CCCCC2)CC1)N1CCCc2ccccc21 | -9 | -7 | -76* | 19% | 3 | 0
Cc1ccc(C(=O)C2CCN(CC(=O)Nc3ccc4c(c3)OCCO4)CC2)cc1 | -2 | 0 | -70* | -4% | 0 | -7
Cc1ccc(S(=O)(=O)NC(=O)NCCCN2CCOCC2)cc1 | -56* | -8 | -18 | 7% | 2 | -10
COc1cccc(NC(=O)Nc2ccccc2SC)c1 | -13 | -8 | -6 | u | 2 | 0
COC(=O)C[C@](O)(CCCC(C)(C)O)C(=O)O[C@@H]1C(OC)=CC23CCCN2CCc2cc4c(cc2[C@H]13)OCO4 (stereo not given in full) | x | -9 | x | x | x | x
COc1ccc(C(=O)NCCSC2CCCCC2)cc1 | -43* | -4 | -2 | u | 1 | -5
COc1cccc(NC(=O)CSc2nc(C)c(Cc3ccccc3)c(=O)[nH]2)c1 | -73* | 9 | x | x | 2 | -1
CC1(C(=O)Nc2ccc3c(c2)OCO3)Cc2c(-c3cccc(C(F)(F)F)c3)ccnc2O1 (stereo not given) | x | -10 | u | x | x | x
